Test results: PubChem BioAssay AID2289 (National Center for Advancing Translational Sciences (NCATS), 2010)
The whole screen tested about 340,000 compounds, of which about 3,300 (0.97%) were called active. Not shown: some 9% with an inconclusive outcome. Calls follow the shape of the dose curve; as a rule, active = well fitted inhibition curve with a large enough effect; inconclusive = small, poorly fitted or top-dose-only effect, or effect the other way; inactive = flat fitted curve, though single readings scatter. Some of the results follow.

Experiment: qHTS Assay for Modulators of miRNAs and/or Inhibitors of miR-21; also: nearly all actives have a fitted effect of over 55% in size
Conditions: HeLa miR-21-FLuc reporter, luciferase luminescence, 48 h; actives lower the signal
Outline: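 Using DMEM plus 10% FBS, HeLa miR-21-FLuc cells are incubated with test compounds (final up to about 40uM) for 48 hours; firefly luciferase signal is then imaged following reagent-mediated lysis.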
Potency is read from the fitted curve at half-maximal effect.

Potency, active:
CCc1ccc(OCC(=O)N2CCc3ccccc32)cc1 4.65 µM
COc1ccccc1C(=O)OCc1cc(=O)n2c(C)csc2n1 10.4 µM
COc1ccccc1OCCCOc1ccc(C)cc1Br 14.7 µM
N#C/C(=C\c1cccs1)C(=O)Nc1nccs1 7.36 µM
Fc1cccc(Cl)c1CSc1nnc(-c2ccncc2)o1 14.7 µM
O=C(c1ccc(-c2ccc([N+](=O)[O-])cc2Cl)o1)N1CCOCC1 10.4 µM
N/C(=N\OC(=O)CSc1ccccc1)c1ccc([N+](=O)[O-])cc1 4.65 µM
CN(C)c1ncnc2sc(-c3ccccc3)cc12 14.7 µM
COc1ccccc1/C=C/C(=O)N1CCC(c2ccccc2)C1 (stereo not given) 2.93 µM
O=C(NNC(=S)Nc1ccc(Br)cc1Cl)c1ccco1 3.29 µM
Cc1cc(C)cc(NC(=O)c2oc3ccc4c(c3c2C)C(=O)CC(C)(C)O4)c1 0.826 µM
Cc1ccc(C(=O)/C=C/c2ccc3c(c2)OCCO3)c(O)c1 18.5 µM
CCOc1ccc(-c2cn(-c3ccc(OC)cc3)c(SC)n2)cc1 2.93 µM
CCCCOC(=O)Oc1ccc2c(=O)c(Oc3cccc(C)c3)coc2c1 18.5 µM
Cc1c(/C=C/C(=O)c2cccs2)cnn1C 14.7 µM
Nc1nc(N2CCN(C(=O)c3ccco3)CC2)nc2ccccc12 14.7 µM
N=C1C(c2nc3ccccc3[nH]2)=C(O)CN1c1ccc(F)cc1 14.7 µM
O=C1NC(=S)N/C1=C/c1cccc2ccccc12 14.7 µM
Cc1ccc(C(=O)NCCc2c[nH]c3ccccc23)s1 5.21 µM
O=C(Nc1ccccc1O)c1cc2cc(Br)ccc2oc1=O 0.521 µM
CC(C)c1ccc(NC(=O)COc2ccccc2)cc1 7.36 µM
Cc1ccccc1NC(=O)c1ccc2c(c1)N(C)CCS2 3.69 µM
COc1ccc(-c2cc(=Nc3ccc(C(=O)O)cc3)c3cc(C)ccc3o2)cc1 2.07 µM
COc1ccc(CNc2nc3ccccc3n2C)c(O)c1 1.17 µM
O=C(NC1CCCCCC1)c1cc2c(=O)n3ccccc3nc2s1 10.4 µM
CN(Cc1nc(-c2cccc(Cl)c2)no1)C1CCOCC1 7.36 µM
Cc1ccc2oc(C(=O)Nc3nonc3C)c(C)c2c1 4.65 µM
N/C(CS(=O)(=O)c1ccccn1)=N\OC(=O)c1ccccc1Cl 4.65 µM
O=S(=O)(Nc1cccc(-c2ccc(N3CCCCCC3)nn2)c1)c1cccc(F)c1 9.27 µM
COc1ccccc1C(=O)Nc1nc2cc3c(cc2s1)OCO3 0.736 µM
